MRP-1 activ: MRP-1 activation. actives 0.61% (n = 140,000). H69AR cells + doxorubicin, viability rescue, CellTiter-Glo. viability increase, % at 10 µM;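 active = viability gain under doxorubicin at or above a set limit, the compound median plus 3 SD, cut at about 4.7% in these data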;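 also: MRP-1 overexpressing cells given doxorubicin 25 µM after compound pretreatment; 18-22 h compound pretreatment then 72 h with doxorubicin before readout; 0% = doxorubicin-only wells and 100% = vehicle-treated cells without doxorubicin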
ERb coact inh: ER-beta (human) coactivator binding inhibition | Q92731 | TR-FRET ER-beta LBD / SRC1-Cy5 peptide binding; receptor agonist-loaded with 1 µM estradiol | inhibition, % at 25.6 µM | actives 1.3% (n = 86,000);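 active = compounds whose percent inhibition of the receptor-coactivator binding signal exceeds about 50% in the single-dose screen, limit read from the data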;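 also: 0% = receptor plus peptide wells without compound and 100% = peptide-only wells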
Target sequence (Q92731 whole entry, looked up, the tested form may be a part): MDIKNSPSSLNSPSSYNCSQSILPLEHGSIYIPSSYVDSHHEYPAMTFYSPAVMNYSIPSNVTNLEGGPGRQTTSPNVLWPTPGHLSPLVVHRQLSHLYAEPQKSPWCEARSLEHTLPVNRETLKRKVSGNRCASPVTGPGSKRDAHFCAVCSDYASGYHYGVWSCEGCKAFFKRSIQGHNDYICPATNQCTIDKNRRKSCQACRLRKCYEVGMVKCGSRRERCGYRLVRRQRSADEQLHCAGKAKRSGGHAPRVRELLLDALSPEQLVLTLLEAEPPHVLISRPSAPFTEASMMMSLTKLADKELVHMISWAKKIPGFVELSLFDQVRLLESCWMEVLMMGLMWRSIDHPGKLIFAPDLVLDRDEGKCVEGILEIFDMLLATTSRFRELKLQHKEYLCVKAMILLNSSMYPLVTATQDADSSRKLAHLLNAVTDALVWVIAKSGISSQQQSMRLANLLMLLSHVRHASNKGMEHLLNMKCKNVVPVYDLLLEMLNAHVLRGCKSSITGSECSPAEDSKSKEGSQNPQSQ
MRP resist rev: compounds reversing MRP-mediated drug resistance; actives 0.04% (n = 85,000); H69AR cells + 2 uM doxorubicin, CellTiter-Glo, 72 h; differential viability (reversal), % at 10 µM; AID 602;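 active = viability drop by adding the cancer drug above about 55%, with treated viability meeting a 40% cutoff, limit read from the data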;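 also: viability without doxorubicin minus viability with 2 µM doxorubicin for each compound; larger differential means the compound sensitizes cells more to doxorubicin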
Smad3 inh: inhibitors of human Smad3 transcription factor binding; TR-FRET Smad3/Dy647-FoxH1 peptide binding, europium anti-His; AID 630; P84022; inhibition, % at 25 µM; actives 0.29% (n = 88,000);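 active = compounds that reduce the energy-transfer binding signal between the protein and its labelled peptide by more than half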;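 also: 0% = Smad3 plus labelled peptide maximal FRET and 100% = peptide-only background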
ERa coact inh: ER-alpha (human) coactivator binding inhibition. inhibition, % at 25.6 µM. TR-FRET ER-alpha LBD / SRC-1 peptide, estradiol-bound. actives 1.7% (n = 86,000). P03372; in the data active = inhibition above about 50%;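 also: 0% = receptor plus peptide control and 100% = peptide only without receptor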
ERa SRC1 pot: enhances coactivator binding to human estrogen receptor alpha. coactivator binding (% of control), % at 25.6 µM. AID 639. TR-FRET ERalpha-LBD/SRC-Cy5 coactivator binding, 2 h; 100 = basal binding, no effect. actives 1.3% (n = 86,000). P03372; in the data active = activity above about 200%;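 also: binding measured in presence of low estradiol as agonist stimulus; 0% = peptide alone without receptor and 100% = receptor with peptide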
* marks the source's active call; other numbers are inactive results; [ ] = another dose, or the depositor's remark. An excerpt weighted towards active compounds, which were near 2.9% of everything screened.

CCC(C)(C)n1nnnc1C(c1cc2cc(C)cc(C)c2[nH]c1=O)N1CCN(Cc2ccc3c(c2)OCO3)CC1 (centres undefined) was read as MRP-1 activ -1, ERb coact inh 36, MRP resist rev 3, Smad3 inh 41, ERa coact inh 30 and ERa SRC1 pot 227*[fluorescence artefact?].
Cc1ccc(-n2ncc3c(=O)[nH]c(SCC(=O)N4CCC(C)CC4)nc32)cc1C was read as MRP-1 activ -4, ERb coact inh 18, MRP resist rev 12, Smad3 inh 25, ERa coact inh 8 and ERa SRC1 pot 346*[fluorescence artefact?].
For CCc1nc2ccccc2c(C(=O)OCC(=O)Nc2cccc(S(=O)(=O)N3CCOCC3)c2)c1C the results were MRP-1 activ -5, ERb coact inh -18, MRP resist rev -25, Smad3 inh 89*, ERa coact inh -13 and ERa SRC1 pot 115.
`C/C(=N\NC(N)=S)c1ccc[nH]1` gave Smad3 inh 41.
Screening CCOC(=O)N1CCC(N2Cc3cccc(C(=O)NCc4ccc(OC)cc4)c3C2=O)CC1 returned MRP-1 activ -2, ERb coact inh 19, MRP resist rev 33, Smad3 inh -5, ERa coact inh 19 and ERa SRC1 pot 86.
COc1cc(SC)ccc1C(=O)NCCOc1c(C)cc(C)cc1C was read as MRP-1 activ 0.
COc1ccc(CC(=O)Nc2c3c(nn2-c2cccc(C)c2C)CS(=O)(=O)C3)cc1 was read as MRP-1 activ -2, ERb coact inh -5, MRP resist rev -3, Smad3 inh 0, ERa coact inh 3 and ERa SRC1 pot 117.
For CCC(=O)Oc1ccc(/C(CC)=C(\CC)c2ccc(OC(=O)CC)cc2)cc1 the results were MRP-1 activ -1, ERb coact inh -1, MRP resist rev -34, Smad3 inh -9, ERa coact inh -3 and ERa SRC1 pot 376*.
O=C(O)C[C@H](Cc1ccccc1Cl)C(=O)O was read as Smad3 inh 0.
`O=c1c2c3c(sc2n2cnnc2n1Cc1ccccc1)CN(Cc1ccccc1)CC3` gave ERb coact inh 8, MRP resist rev 64*, Smad3 inh -3, ERa coact inh 1 and ERa SRC1 pot 126.
For O=C(CSc1nc2ccccc2c(=O)[nH]1)c1ccc(O)c(O)c1 the results were MRP-1 activ -1, ERb coact inh 66*, MRP resist rev -9, Smad3 inh 5, ERa coact inh 59*[fluorescence artefact?] and ERa SRC1 pot 65.
Screening O=C(CSc1n[nH]c(-c2ccco2)n1)Nc1sc2c(c1C(=O)Nc1ccccc1)CCCC2 returned MRP-1 activ -1, ERb coact inh 35, MRP resist rev 3, Smad3 inh 14, ERa coact inh 51* and ERa SRC1 pot 78.
Screening Cc1cc(C)c2cc(CN(CCN3CCCC3)C(=O)Nc3ccc(F)cc3)c(=O)[nH]c2c1 returned MRP-1 activ -3, ERb coact inh -14, MRP resist rev 0, Smad3 inh 2, ERa coact inh 11 and ERa SRC1 pot 101.
For O=[N+]([O-])c1ccc(/C=N/Nc2nc(N3CCCCCC3)nc(N3CCCCCC3)n2)o1 the results were MRP-1 activ -7, ERb coact inh 96*[fluorescence artefact?], MRP resist rev -11, Smad3 inh 14, ERa coact inh 14 and ERa SRC1 pot 80.
COc1cccc(C(=O)COc2ccccc2N2C(=O)C3C4C=CC(C4)C3C2=O)c1 (centres undefined) was read as MRP-1 activ -1.
`Oc1ccc(Cl)cc1C=Nc1cnc2ccccc2c1` gave Smad3 inh 5.
`COc1ccc(C)cc1NC(=O)c1cc2c(CO)cnc(C)c2oc1=N` gave MRP-1 activ -1, ERb coact inh 14, MRP resist rev 2, Smad3 inh 49, ERa coact inh -28 and ERa SRC1 pot 239*[fluorescence artefact?].
For CCn1c(CNC(=O)COc2ccc(C(C)C)cc2)nnc1SCC(=O)Nc1ccccc1F the results were MRP-1 activ 0.
For O=C(Oc1cccc(-n2cnnn2)c1)c1sc2ccccc2c1Cl the results were MRP-1 activ -4, ERb coact inh 7, MRP resist rev 9, Smad3 inh -3, ERa coact inh 19 and ERa SRC1 pot 246*.
`O=C(Nc1cnn(Cc2ccc(Cl)cc2Cl)c1)c1cc(-c2cccs2)on1` gave MRP-1 activ -3, ERb coact inh 23, MRP resist rev 0, Smad3 inh -3, ERa coact inh 51*[fluorescence artefact?] and ERa SRC1 pot 157.
`CCOc1ccc(-c2nnc3sc(-c4c(OC)cccc4OC)nn23)cc1` gave ERb coact inh 31, MRP resist rev -16, Smad3 inh -4, ERa coact inh 35 and ERa SRC1 pot 185.
For NC(N)=NC(N)=Nc1ccc(S(=O)(=O)O)cc1 the results were Smad3 inh -3.
`O=C(Nc1nc2ccc(Cl)cc2s1)c1ccc(Br)o1` gave MRP-1 activ 0.
For COc1cc(C2SCC(=O)N2CCCN(C)C)cc(OC)c1OC (centres undefined) the results were MRP-1 activ -1, ERb coact inh 3, MRP resist rev -5, Smad3 inh 1, ERa coact inh 11 and ERa SRC1 pot 95.
Screening CSc1nnc(-c2sc3cc(C(F)(F)F)cnc3c2-c2ccccn2)n1C returned MRP-1 activ -4, ERb coact inh -1, MRP resist rev -16, Smad3 inh 3, ERa coact inh 1 and ERa SRC1 pot 347*[fluorescence artefact?].
`Cc1ccc(C(=O)CCC(=O)Nc2ccc(Cl)c(S(=O)(=O)Nc3cccc(Cl)c3)c2)cc1` gave MRP-1 activ 7.8*.
Cc1sc2nc(C(C)Nc3ccccc3N3CCOCC3)[nH]c(=O)c2c1C (centres undefined) was read as MRP-1 activ -3, ERb coact inh -5, MRP resist rev -31, Smad3 inh -3, ERa coact inh -12 and ERa SRC1 pot 254*.
CC(C)Cn1cnc2c(SCc3ccc(Cl)cc3Cl)nc(N)nc21 was read as Smad3 inh 41.
For CCc1nnc(NC(=O)C(C)N2C(=O)C3C4C=CC(C4)C3C2=O)s1 (centres undefined) the results were MRP-1 activ 8.2*, ERb coact inh -4, MRP resist rev 15, Smad3 inh -8, ERa coact inh -2 and ERa SRC1 pot 130.
Screening COc1ccc(CCn2c(N)cc(=O)[nH]c2=S)cc1OC returned MRP-1 activ 0, ERb coact inh 58*[fluorescence artefact?], MRP resist rev -1, Smad3 inh 10, ERa coact inh 47 and ERa SRC1 pot 44.
COc1ccc(CN2C(=O)c3cccnc3C2O)cc1 (centres undefined) was read as MRP-1 activ -2, ERb coact inh 8, MRP resist rev -3, Smad3 inh 10, ERa coact inh -5 and ERa SRC1 pot 394*[fluorescence artefact?].

From PubChem
